# From PubChem BioAssay AID504333 (National Center for Advancing Translational Sciences (NCATS), 2011)
# Out of some 360,000 compounds screened, about 16,000 (4.4%) were called active. About 9% were inconclusive and are not listed. Shown is part of a subset that was picked to be rich in actives. Unmarked numbers belong to inactive results. The call rests on the fitted dose curve; in most records, active means well fitted inhibition curve with a large enough effect; inconclusive means small, poorly fitted or top-dose-only effect; inactive means no such curve, though single readings can be large or run the other way.
# Target: Bromodomain adjacent to zinc finger domain protein 2B (Homo sapiens) (UniProt Q9UIF8)
# Test: qHTS Assay for Inhibitors of BAZ2B; further: nearly all actives have a fitted effect of over 60% in size
# Conditions: AlphaScreen BAZ2B-H3K14Ac peptide displacement; series mostly up to 114 µM; activity change, negative = inhibition: at the top concentration
# How it was run: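 Complex of BAZ2B and biotin-H3K14Ac (50 nM apiece) forms over 30 min at RT, then faces library compounds up to 110 uM for another 30 min; AlphaScreen beads added, 20 min dark incubation, luminescence read.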
# On the % scale 0 is the no-effect control and ±100 the full control effect; potency means the concentration at half of the fitted maximal effect.
# Sequence of Bromodomain adjacent to zinc finger domain protein 2B (Homo sapiens) (Q9UIF8 whole entry, looked up, the tested form may be a part): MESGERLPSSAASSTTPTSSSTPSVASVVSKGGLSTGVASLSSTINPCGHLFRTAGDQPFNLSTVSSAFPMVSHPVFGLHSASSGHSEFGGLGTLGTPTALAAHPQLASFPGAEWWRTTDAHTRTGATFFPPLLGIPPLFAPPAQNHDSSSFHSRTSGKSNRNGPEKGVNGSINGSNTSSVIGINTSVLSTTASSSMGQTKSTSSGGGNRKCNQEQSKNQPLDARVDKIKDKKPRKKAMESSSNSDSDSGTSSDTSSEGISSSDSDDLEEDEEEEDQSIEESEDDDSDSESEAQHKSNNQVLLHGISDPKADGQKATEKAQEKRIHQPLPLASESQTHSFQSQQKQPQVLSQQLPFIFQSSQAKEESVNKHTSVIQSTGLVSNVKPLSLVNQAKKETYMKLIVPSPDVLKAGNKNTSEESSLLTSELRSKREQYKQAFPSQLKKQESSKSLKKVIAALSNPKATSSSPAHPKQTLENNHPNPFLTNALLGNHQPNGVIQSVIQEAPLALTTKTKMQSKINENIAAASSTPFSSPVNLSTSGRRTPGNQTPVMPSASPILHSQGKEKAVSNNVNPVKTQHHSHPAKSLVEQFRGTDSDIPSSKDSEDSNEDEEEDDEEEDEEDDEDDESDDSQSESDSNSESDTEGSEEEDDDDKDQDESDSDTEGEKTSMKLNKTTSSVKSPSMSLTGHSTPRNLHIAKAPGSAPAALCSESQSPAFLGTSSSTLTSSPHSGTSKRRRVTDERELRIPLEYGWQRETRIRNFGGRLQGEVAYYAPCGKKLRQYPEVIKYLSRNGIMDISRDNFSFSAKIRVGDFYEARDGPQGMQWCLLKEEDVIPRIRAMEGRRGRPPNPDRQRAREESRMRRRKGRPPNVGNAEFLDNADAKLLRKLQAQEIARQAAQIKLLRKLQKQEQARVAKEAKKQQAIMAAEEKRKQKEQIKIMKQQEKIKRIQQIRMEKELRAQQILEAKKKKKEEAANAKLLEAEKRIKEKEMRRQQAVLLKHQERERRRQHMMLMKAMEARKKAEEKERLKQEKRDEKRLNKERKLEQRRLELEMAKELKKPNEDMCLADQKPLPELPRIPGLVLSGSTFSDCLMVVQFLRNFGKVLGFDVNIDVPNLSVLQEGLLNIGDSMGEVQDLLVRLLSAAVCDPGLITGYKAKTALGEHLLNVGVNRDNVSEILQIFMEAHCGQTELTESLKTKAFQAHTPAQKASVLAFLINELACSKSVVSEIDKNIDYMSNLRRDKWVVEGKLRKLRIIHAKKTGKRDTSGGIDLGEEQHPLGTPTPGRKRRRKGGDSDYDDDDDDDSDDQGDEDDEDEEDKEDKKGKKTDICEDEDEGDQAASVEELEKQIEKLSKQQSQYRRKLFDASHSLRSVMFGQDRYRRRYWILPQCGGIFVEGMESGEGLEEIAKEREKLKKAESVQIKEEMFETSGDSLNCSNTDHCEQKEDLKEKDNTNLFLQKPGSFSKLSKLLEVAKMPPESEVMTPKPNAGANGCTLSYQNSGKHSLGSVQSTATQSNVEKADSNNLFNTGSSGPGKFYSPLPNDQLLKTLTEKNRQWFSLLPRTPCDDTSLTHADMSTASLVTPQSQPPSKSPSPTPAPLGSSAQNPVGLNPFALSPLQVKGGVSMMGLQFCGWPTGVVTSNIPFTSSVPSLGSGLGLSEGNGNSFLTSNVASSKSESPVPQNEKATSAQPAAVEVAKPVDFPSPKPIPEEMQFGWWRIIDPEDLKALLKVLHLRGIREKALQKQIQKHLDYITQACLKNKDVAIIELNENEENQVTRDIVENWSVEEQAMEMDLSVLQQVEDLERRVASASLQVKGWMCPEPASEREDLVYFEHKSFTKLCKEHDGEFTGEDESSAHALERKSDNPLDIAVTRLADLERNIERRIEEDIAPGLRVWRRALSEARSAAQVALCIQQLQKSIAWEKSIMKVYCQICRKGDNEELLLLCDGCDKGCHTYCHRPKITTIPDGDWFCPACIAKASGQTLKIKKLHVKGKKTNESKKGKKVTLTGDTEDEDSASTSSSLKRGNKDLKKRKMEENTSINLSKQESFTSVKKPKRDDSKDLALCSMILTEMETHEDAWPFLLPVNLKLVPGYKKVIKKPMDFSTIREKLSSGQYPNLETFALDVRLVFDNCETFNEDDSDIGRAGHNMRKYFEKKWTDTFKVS
Compound,"activity change, negative = inhibition",Potency
CCC(C)c1ccc2oc(-c3ccc(NC(=O)c4cc5ccccc5o4)cc3)nc2c1 (configuration not stated),-1.68%,
CCC(CC)C(=O)N1CCc2cc(OC)c(OC)cc2C1COc1ccc(F)cc1 (configuration not stated),-21.4%,
COc1ccc(-n2c(=O)c3sc4ccccc4c3n(CC(=O)Nc3cccc(C)c3)c2=O)cc1,-6.4%,
N#Cc1ccc(OCc2nnc(-c3ccc([N+](=O)[O-])cc3)o2)cc1,-18.3%,
CC1CC(C)CN(S(=O)(=O)c2cccc3nonc23)C1 (configuration not stated),-16.5%,
CC(C)c1ccc(C(=O)NCCCc2ccccc2)cc1,20%,
Cc1ccccc1CN1CCC(CNC(=O)c2cc3ccc4cccnc4c3[nH]2)CC1,15.2% [at 57.1 µM],
CCCn1c(NC(=O)C23CC4CC(CC(O)(C4)C2)C3)nc2ccccc21,-30.6%,
N#Cc1nc(COc2ccc(Cl)cc2)oc1N1CCCC1,,39.8 µM (active)
O=c1cc(-c2ccccc2)n2c(SCc3ccccc3)nnc2[nH]1,1.16%,
O=C(NC1CC(=O)N(c2ccc(F)cc2)C1)c1ccc(S(=O)(=O)N2CCCC2)cc1 (configuration not stated),-0.208%,
Brc1ccc2c(c1)NC(c1cccnc1)=NC(c1ccccc1)=N2,-2.3%,
COc1ccc(NC(=O)Cn2c(=O)cc(C)c3c(C)nn(-c4cccc(Cl)c4C)c32)cc1OC,6.48%,
Oc1c(C=Nc2cccc3nsnc23)ccc2ccccc12,,50.1 µM (active)
COc1ccc(-c2c3c(=O)n(C)c(=O)n(C)c3c3c(C)nc4ccccc4n23)cc1,4.79%,
CC(C)(C)c1ccc(C(=O)NCC(c2ccco2)S(=O)(=O)c2ccc(F)cc2)cc1 (configuration not stated),-17.7%,
CCCCOc1ccc(CN2C(=O)C(=O)c3cc(Br)cc(C)c32)cc1OC,,6.31 µM (active)
CCCC(=O)OCC(=O)Nc1cc(Cl)ccc1[N+](=O)[O-],,39.8 µM (active)
O=C(CSc1nc2ccccc2nc1Cc1ccccc1)N1CCCCC1,36%,
CCOc1ccc2nc(N3CCC(C(=O)Nc4cc(C)ccc4C)CC3)sc2c1,3.43%,
CCOc1ccc(Nc2ncnc3scc(-c4ccc(OC)cc4)c23)cc1,-2.31%,
COc1ccc(CCC(=O)NCCc2csc(-c3ccc(Cl)cc3)n2)cc1,-4.25%,
CCN(CC)CCN(C(=O)c1ccc(S(=O)(=O)N2CCOCC2)cc1)c1nc2cc3c(cc2s1)OCCO3,-27.1%,
Cc1ncc(CO)c(/C=N/NC(=O)c2cccc(S(=O)(=O)N3CCCC3)c2)c1O,,28.2 µM (active)

Compound,"activity change, negative = inhibition",Potency
CCSc1nnc(NC(=O)c2cc(=O)c3cc(C)c(C)cc3o2)s1,-3.2%,
CC(=O)c1ccc(NC(=O)c2nc3nc(C)cc(C(F)F)n3n2)cc1,0.583%,
COc1ccc(-c2noc(CSc3nc(C)cc(=O)[nH]3)n2)cc1OC,-17.2%,
O=C1CSC2(C(=O)N(Cc3ccccc3)c3ccccc32)N1c1cccc(F)c1 (configuration not stated),-33%,
CCc1c(C)nc(N2CCN(Cc3ccccc3)CC2)[nH]c1=O,0.116%,
O=C(CCCCCN1C(=O)c2cccc3cccc(c23)C1=O)NCc1ccco1,5.06%,
Fc1ccc(N2CCN(Cc3cnc(Oc4ccc(Br)cc4)s3)CC2)cc1,-9.51%,
O=C(NCC(c1cccnc1)N1CCc2ccccc21)c1cccc(C(F)(F)F)c1 (configuration not stated),-2.57%,
Cc1ccc(CN2CCC(CNC(=O)c3cnn(-c4ccc(C)cc4)c3C3CCN(C(=O)OC(C)(C)C)CC3)CC2)cc1,-7.01% [at 57.1 µM],
O=C(CN1CCN(S(=O)(=O)c2ccc(F)cc2)CC1)Nc1ccccc1F,3.45%,
Cc1c(Cl)cccc1NC(=O)c1noc2c1CCCC2,30%,
COc1ccc(CNC(=O)c2cc3c(=O)[nH]c4ccc(C)cc4c3s2)c(OC)c1,9.8%,
CC1CCC2CCCCC2N1C(=O)c1cc([N+](=O)[O-])cc([N+](=O)[O-])c1 (configuration not stated),,50.1 µM (active)
C/C(=N\NC(=O)c1ccoc1C)c1ccccc1O,,50.1 µM (active)
OCCn1c(-c2ccccc2)csc1=Nc1ccccc1,,11.2 µM (active)
Cc1cc(Cl)ccc1OCC(=O)N(Cc1ccc(N(C)C)cc1)C1CCS(=O)(=O)C1 (configuration not stated),,35.5 µM (active)
O=C(COC(=O)c1ccccc1F)Nc1cc(S(=O)(=O)N2CCOCC2)ccc1N1CCCC1,-2.68%,
CCOc1cc(/C=C2\C(=N)N3N=C(C)SC3=NC2=O)ccc1OCCOc1ccccc1,-2.46%,
CCN1CCC2(CC1)N=C(c1ccc(F)cc1)C(=S)N2C(=O)c1ccc(C)cc1,,44.7 µM (active)
O=C(C1COc2ccccc2O1)N(Cc1cccnc1)c1nc2c(F)cc(F)cc2s1 (configuration not stated),-11%,
CCOc1cccc(CC(=O)N2CCc3c([nH]c4ccccc34)C2c2ccc(OC)cc2)c1OCC (configuration not stated),-24.8%,
COc1ccc(CC(=O)N/N=C/c2cc([N+](=O)[O-])cc(Br)c2O)cc1,-17.4%,
COc1cccc(OCC(O)CN2CCN(CCO)CC2)c1 (configuration not stated),3.99%,
